Compounds without any hit were thinned out: in the full panel of roughly 83,000, 20% have a hit.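 Step 1: grow cells in 96-well plates. Step 2: add test compound at a single concentration. Step 3: incubate 48 h. Step 4: record percent growth.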 Unmarked numbers belong to inactive results. Active and inactive are the calls of the source. The calls were made as follows: active = growth percent below 10; inactive = the rest.
tested on: ACHN renal; test: NCI-60 one-dose screen, 48 h (100 = growth as untreated, 0 = no growth, -100 = all killed); settings: 10 µM unless noted

Structure (SMILES) | growth
O=S(=O)(NCCCNc1nccc(-n2ccc3cccnc32)n1)c1cccc(C(F)(F)F)c1 | 105%
CC(C)(C)n1cc(-c2ccnc(NCCNS(=O)(=O)c3ccc(F)cc3)c2)c(-c2cccc(O)c2)n1 | 63%
Cc1ccc(-c2cc3nc(C(Cl)Cl)nc(-c4ccccc4C)n3n2)cc1 | 49.1%
O=C(NNC(=O)N1c2ccccc2C=Cc2ccccc21)c1ccc2ccccc2c1 | 96.1%
CN(C[C@H]1Cc2c(cccc2N2CCN(Cc3ccccn3)CC2)CN1)[C@H]1CCCc2cccnc21 | 43.2%
CCCCCCCCC(C)OC(=O)c1nn(C(C)=O)c2ccccc12 (stereo not drawn) | 107%
OC(c1cc2cc(Br)ccc2c2cc(Br)ccc12)C1CCCCN1 (stereo not drawn) | -73.4% (active)
O=C(NS(=O)(=O)c1ccc2ccccc2c1)n1cc(-c2ccncc2)c(-c2ccc(Cl)c(O)c2)n1 | 49.6%
Cc1cc(N)n(S(=O)(=O)c2oc(-c3ccccc3)nc2C#N)n1 | 5.25% (active)
O=[N+]([O-])c1ccc(C(c2ccccc2)c2ccccc2)cc1 | 90.3%
CN(C)c1oc(C2OC2c2ccccc2)nc1C#N (stereo not drawn) | 94.7%
Cc1ccc(S(=O)(=O)NC(=O)n2cc(-c3ccncc3)c(-c3ccc(Cl)c(O)c3)n2)cc1 | 94.5%
CN(CCCCN(C[C@H]1Cc2ncccc2CN1)[C@H]1CCCc2cccnc21)C1CCC(F)(F)CC1 | 102%
Cc1cc(C2(c3cc(C)c(O)cc3C)OS(=O)(=O)c3ccccc32)c(C)cc1O | 105%
CC1CN(c2oc(-c3ccccc3)nc2C#N)CC(C)O1 (stereo not drawn) | 103%
NC(=O)CCCN1C/C(=C\c2ccccc2)C(=O)c2ccccc21 | 98.7%
Cc1ccc(S(=O)(=O)NCCCNc2cc(-c3cn(C(C)(C)C)nc3-c3cccc(O)c3)ccn2)cc1 | 62.4%
Cc1nc2ncccc2nc1Nc1ccc(S(=O)(=O)Nc2ccccn2)cc1 | 95.2%
COc1ccc(NC(=O)c2c(Nc3ccc(OC)cc3OC)n[nH]c2N)c(OC)c1 | 95%
CCOC(=O)c1cn2c3c(cc(C)cc3c1=O)C(=O)/C(=C/c1ccccc1)C2 | 91.3%

Structure (SMILES) | growth
N=c1ccc2nc3ccc(N)cc3sc-2c1 | 55.2%
CC12CCC3C4(C)COC(c5ccccc5Cl)OC4CCC3(C)C1CC(C1=CCOC1=O)O2 (stereo not drawn) | 58.8%
C=C1CCC2C(C)(CO)C(O)CCC2(C)C1CC(NCc1ccccc1)C1=CCOC1=O (stereo not drawn) | 100%
c1cc(C2=N[C@@H]3c4ccccc4C[C@@H]3O2)nc(C2=N[C@@H]3c4ccccc4C[C@@H]3O2)c1 | 102%
COC1=C(OC)C(=O)C(CCCCCCCCCC[P+](c2ccccc2)(c2ccccc2)c2ccccc2)=C(C)C1=O | -25.9% (active)
COc1ccc(-c2cc(-c3ccccc3)nc(SCCCC(=O)NO)n2)cc1OC | -0.775% (active)
N=C(N)c1ccc(-c2cc(Cl)cc(Cl)c2)cn1 | 91.3%
Nc1cccc(-c2nc3sccn3c2-c2ccnc(NCCNS(=O)(=O)c3ccc(C(F)(F)F)cc3)n2)c1 | 33.9%
C=C1CCC2C(C)(CO)C(O)CCC2(C)C1C/C=C1/C(=O)OCC1O/C=C/c1ccccc1 (stereo not drawn) | 87.2%
CCN(CC)CCC(CNc1ccnc2cc(Cl)ccc12)c1ccccc1 (stereo not drawn) | 35.3%
COc1ccc(-c2ccc(-c3ccc(C(=N)N)cn3)s2)cc1OC | 93.8%
Cn1cnc2c(N3CCN(C(=O)OCc4ccc5c(Cl)cc(Cl)c(O)c5n4)CC3)nc(Cl)nc21 | 48.4%
C=C1CCC2C(C)(CO)C(O)CCC2(C)C1C/C=C1/C(=O)OCC1Oc1ccccc1C (stereo not drawn) | 91.6%
COc1ccc(S(=O)(=O)NCCCNc2nccc(-n3ccc4cccnc43)n2)cc1 | 94.6%
CCN(CC)CCC(CNc1ccnc2cc(Cl)ccc12)c1ccc(Cl)cc1 (stereo not drawn) | -74.5% (active)
N=C(N)c1ccc(-c2ccc(-c3ccc(-c4cccs4)s3)s2)cc1 | 102%
COc1ccc(Nc2nn3c(C)cc(C)nc3c2C(=O)Nc2ccc(C)cc2)c(OC)c1 | 101%
CCCCCCN1CSC(=S)N(CCCCCC)C1 | 109%
O=C(NS(=O)(=O)c1ccccc1)n1cc(-c2ccncc2)c(-c2ccc(Cl)c(O)c2)n1 | 86.8%

tested on: CAKI-1 renal; test: as above; settings: 10 µM unless noted

Structure (SMILES) | growth
O=S(=O)(NCCCNc1nccc(-n2ccc3cccnc32)n1)c1cccc(C(F)(F)F)c1 | 94.6%
CC(C)(C)n1cc(-c2ccnc(NCCNS(=O)(=O)c3ccc(F)cc3)c2)c(-c2cccc(O)c2)n1 | 61.3%
Cc1ccc(-c2cc3nc(C(Cl)Cl)nc(-c4ccccc4C)n3n2)cc1 | 48.1%
O=C(NNC(=O)N1c2ccccc2C=Cc2ccccc21)c1ccc2ccccc2c1 | 96.8%
CN(C[C@H]1Cc2c(cccc2N2CCN(Cc3ccccn3)CC2)CN1)[C@H]1CCCc2cccnc21 | 42.8%
CCCCCCCCC(C)OC(=O)c1nn(C(C)=O)c2ccccc12 (stereo not drawn) | 91.1%
OC(c1cc2cc(Br)ccc2c2cc(Br)ccc12)C1CCCCN1 (stereo not drawn) | -81% (active)
O=C(NS(=O)(=O)c1ccc2ccccc2c1)n1cc(-c2ccncc2)c(-c2ccc(Cl)c(O)c2)n1 | 96.2%
Cc1cc(N)n(S(=O)(=O)c2oc(-c3ccccc3)nc2C#N)n1 | -49.4% (active)
O=[N+]([O-])c1ccc(C(c2ccccc2)c2ccccc2)cc1 | 83.1%
CN(C)c1oc(C2OC2c2ccccc2)nc1C#N (stereo not drawn) | 93.7%
Cc1ccc(S(=O)(=O)NC(=O)n2cc(-c3ccncc3)c(-c3ccc(Cl)c(O)c3)n2)cc1 | 95.5%
CN(CCCCN(C[C@H]1Cc2ncccc2CN1)[C@H]1CCCc2cccnc21)C1CCC(F)(F)CC1 | 73.9%
Cc1cc(C2(c3cc(C)c(O)cc3C)OS(=O)(=O)c3ccccc32)c(C)cc1O | 95.7%
CC1CN(c2oc(-c3ccccc3)nc2C#N)CC(C)O1 (stereo not drawn) | 87%
NC(=O)CCCN1C/C(=C\c2ccccc2)C(=O)c2ccccc21 | 90.6%
Cc1ccc(S(=O)(=O)NCCCNc2cc(-c3cn(C(C)(C)C)nc3-c3cccc(O)c3)ccn2)cc1 | 59.7%
Cc1nc2ncccc2nc1Nc1ccc(S(=O)(=O)Nc2ccccn2)cc1 | 82.6%
COc1ccc(NC(=O)c2c(Nc3ccc(OC)cc3OC)n[nH]c2N)c(OC)c1 | 94.9%
CCOC(=O)c1cn2c3c(cc(C)cc3c1=O)C(=O)/C(=C/c1ccccc1)C2 | 73.3%

Structure (SMILES) | growth
N=c1ccc2nc3ccc(N)cc3sc-2c1 | 46.4%
CC12CCC3C4(C)COC(c5ccccc5Cl)OC4CCC3(C)C1CC(C1=CCOC1=O)O2 (stereo not drawn) | 56.1%
C=C1CCC2C(C)(CO)C(O)CCC2(C)C1CC(NCc1ccccc1)C1=CCOC1=O (stereo not drawn) | 90.3%
c1cc(C2=N[C@@H]3c4ccccc4C[C@@H]3O2)nc(C2=N[C@@H]3c4ccccc4C[C@@H]3O2)c1 | 92.4%
COC1=C(OC)C(=O)C(CCCCCCCCCC[P+](c2ccccc2)(c2ccccc2)c2ccccc2)=C(C)C1=O | -40.6% (active)
COc1ccc(-c2cc(-c3ccccc3)nc(SCCCC(=O)NO)n2)cc1OC | -37.9% (active)
N=C(N)c1ccc(-c2cc(Cl)cc(Cl)c2)cn1 | 68.4%
Nc1cccc(-c2nc3sccn3c2-c2ccnc(NCCNS(=O)(=O)c3ccc(C(F)(F)F)cc3)n2)c1 | 39.1%
C=C1CCC2C(C)(CO)C(O)CCC2(C)C1C/C=C1/C(=O)OCC1O/C=C/c1ccccc1 (stereo not drawn) | 77.1%
CCN(CC)CCC(CNc1ccnc2cc(Cl)ccc12)c1ccccc1 (stereo not drawn) | 43.4%
COc1ccc(-c2ccc(-c3ccc(C(=N)N)cn3)s2)cc1OC | 110%
Cn1cnc2c(N3CCN(C(=O)OCc4ccc5c(Cl)cc(Cl)c(O)c5n4)CC3)nc(Cl)nc21 | 63.8%
C=C1CCC2C(C)(CO)C(O)CCC2(C)C1C/C=C1/C(=O)OCC1Oc1ccccc1C (stereo not drawn) | 95.8%
COc1ccc(S(=O)(=O)NCCCNc2nccc(-n3ccc4cccnc43)n2)cc1 | 69.6%
CCN(CC)CCC(CNc1ccnc2cc(Cl)ccc12)c1ccc(Cl)cc1 (stereo not drawn) | -40.3% (active)
N=C(N)c1ccc(-c2ccc(-c3ccc(-c4cccs4)s3)s2)cc1 | 106%
COc1ccc(Nc2nn3c(C)cc(C)nc3c2C(=O)Nc2ccc(C)cc2)c(OC)c1 | 95.7%
CCCCCCN1CSC(=S)N(CCCCCC)C1 | 81.3%
O=C(NS(=O)(=O)c1ccccc1)n1cc(-c2ccncc2)c(-c2ccc(Cl)c(O)c2)n1 | 99%

Reference: PubChem BioAssay (NCI)
